CHT allo act = allosteric activators of human choline transporter CHT. Q9GZV3. CHT-expressing cells, membrane potential dye, choline EC20; hits give high values; LV-AA mutant CHT in HEK293 cells. B-score at 10 µM. hit rate 0.49% among 310,000;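 active = initial fluorescence not abnormally high and integrated response B-score, plate-corrected, over 3 SD above library mean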
Target sequence (Q9GZV3 whole entry, looked up): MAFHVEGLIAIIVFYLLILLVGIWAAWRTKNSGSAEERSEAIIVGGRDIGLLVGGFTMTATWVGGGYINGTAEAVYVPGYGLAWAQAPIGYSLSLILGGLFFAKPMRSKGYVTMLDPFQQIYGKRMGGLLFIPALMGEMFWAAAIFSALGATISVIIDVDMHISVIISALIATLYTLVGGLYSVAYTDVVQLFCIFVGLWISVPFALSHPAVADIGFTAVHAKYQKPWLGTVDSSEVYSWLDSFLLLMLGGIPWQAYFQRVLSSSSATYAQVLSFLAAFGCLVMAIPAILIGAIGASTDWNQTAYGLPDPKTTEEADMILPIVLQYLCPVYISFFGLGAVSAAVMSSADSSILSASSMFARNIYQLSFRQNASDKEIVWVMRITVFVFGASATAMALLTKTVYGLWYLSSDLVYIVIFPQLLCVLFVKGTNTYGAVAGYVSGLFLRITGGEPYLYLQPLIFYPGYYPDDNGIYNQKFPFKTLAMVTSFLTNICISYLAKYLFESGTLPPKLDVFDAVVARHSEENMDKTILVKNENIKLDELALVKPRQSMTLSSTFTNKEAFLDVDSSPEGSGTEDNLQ
CHT block = inhibits the human high affinity choline transporter; hit rate 0.86% among 310,000; CHT-expressing cells, membrane potential dye, choline response; hits give low values; Q9GZV3; B-score at 10 µM;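 active = B-score over 3 SD under the library average, and starting fluorescence ratio not unusually high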;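 note: choline stimulus applied at its EC90 after an EC20 pre-addition; B-score computed on integrated fluorescence ratio after choline addition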
AI-2 QS mod = modulators of Vibrio harveyi AI-2 quorum sensing system | AID 2094 | hit rate 0.4% among 300,000 | Vibrio harveyi JMH597 AI-2 luminescence/OD600 ratio, 9 h; hits give low values; strain lacks LuxN and CqsS sensors; 0 = neutral-control median | activity change, % at 7.5 µM; in the data active = activity change below about -75%, passing the limit was not always enough;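 note: luminescence divided by OD600 gain over 9 h not by final OD600 alone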
ALR inh = inhibitors of human sulfhydryl oxidase ALR; P55789; purified ALR, DTT oxidation, H2O2 HRP-luminol luminescence; inhibition, % (concentration not given with the values); hit rate 3.8% among 290,000;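 active = mean replicate inhibition above about 79%, with every replicate also reaching it, limit read from the data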
PREPL inh = inhibitors of human prolyl oligopeptidase-like enzyme PREPL. inhibition, % at 5.96 µM. AID 2751. hit rate 0.68% among 320,000. recombinant PREPL, fluorescence polarization activity-based probe. Q4J6C6; in the data active = inhibition above about 43%;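 note: 0% = enzyme with DMSO and 100% = wells lacking enzyme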
The depositor's hits bear a star; i = inactive; . = not tested or not shown. Rows were chosen to be rich in hits. Some 5% of all compounds tested hit in one or more screens of this group.

SMILES	CHT allo act	CHT block	AI-2 QS mod	ALR inh	PREPL inh
Cc1c(NC(=O)CSc2nc3ccccc3s2)c(=O)n(-c2ccccc2)n1C	i	i	34	99*	27
COC(=O)c1c(NC(=O)COC(=O)c2ccc(Cl)nc2)sc(C)c1C	i	i	8	0	-7
COc1ccc(-c2nnc3ccc(SCC(=O)Nc4cc(C)on4)nn23)cc1OC	i	i	36	12	14
COC(=O)CSc1nc2ccccn2c(=O)c1C=O	i	i	13	-24	-5
O=C(COC(=O)C1CCN(c2ccc(C(F)(F)F)cn2)CC1)NCc1ccc(F)cc1	i	i	-9	-2	-2
Cc1c(C(=O)NC2CC2)oc2ccccc12	.	.	.	-2	-1
CCS(=O)(=O)CCSc1nc2ccccc2o1	i	i	7	-1	8
O=[N+]([O-])c1ccccc1/C=C/C=N/Nc1ccc(S(=O)(=O)Nc2ccc(Cl)cc2)cc1[N+](=O)[O-]	i	i	22	-3	17
Cc1ccc(S(=O)(=O)CCSc2cccc(C(=O)Nc3ccccc3C(=O)O)c2)cc1	i	i	2	99*	-4
NC(=O)c1ccc(-n2c(CCC(=O)O)ccc2-c2cccs2)cc1	i	i	20	84*	8
O=C(c1ccc2ccccc2n1)N1CCN(S(=O)(=O)c2ccccc2)CC1	.	.	.	16	7
CCOCC(=O)Nc1nc2ccccc2s1	i	i	12	86*	-2
CCC(=O)Nc1ccc(C(=O)NCCCn2ccnc2)cc1	i	i	9	100*	20
Cc1ccc(NS(=O)(=O)c2ccc(OCC(=O)Nc3cccc([N+](=O)[O-])c3)c(C)c2)cc1	i	i	31	-6	-2
COc1cccc(NC(=O)CSc2nc3c(sc4ccccc43)c(=O)n2CCCN2CCCC2)c1	i	i	-1	97*	-55
CCOc1ccc(Nc2cc(C)c3ccccc3n2)cc1	i	i	14	13	17
COc1ccc2nc(/N=C/c3c(C)[nH]n(-c4ccc(C)cc4C)c3=O)sc2c1	i	i	11	-65	-2
Cc1[nH]n(C2=NCCS2)c(=O)c1N=Nc1ccccc1	i	i	11	92*	2
CCn1c2ccccc2c2cc(/C=N/n3cn[nH]c3=S)ccc21	i	i	15	98*	10
COc1ccc(-c2cc(-c3ccc(O)cc3)nc(N)c2C#N)cc1	i	i	-12	55	1
O=C(CSc1ccccc1)Nc1ccc(N2CCOCC2)cc1	i	i	27	72	42
Cc1ccc(NC(=O)C(C)N2C(=O)C3CC=C(Cl)CC3C2=O)cc1 (centres undefined)	i	i	-7	-7	-4
CN(C)c1ccc(NC(=O)CCn2c(=S)oc3ccccc32)cc1	i	i	14	98*	58*
Cc1cc(NC(=O)c2ccc(S(=O)(=O)Nc3ccccc3)cc2)no1	i	i	-2	98*	-1
CC(=O)NS(=O)(=O)c1ccc(NC(=O)c2ccc3c(c2)C(=O)N(CCC(C)C)C3=O)cc1	i	i	38	92*	1
SMILES	CHT allo act	CHT block	AI-2 QS mod	ALR inh	PREPL inh
Cc1ccc(NC(NC(=O)c2ccccn2)C(Cl)(Cl)Cl)cc1 (centres undefined)	i	i	13	99*	0
Cc1cc(N/N=C/c2ccc(O)cc2O)c2ccccc2n1	i	i	-2	97*	3
Brc1ccc2c(c1)CN1CCCC1=N2	i	i	28	-19	1
Cc1cnc(=O)[nH]c1SCc1ccc(C(F)(F)F)cc1	i	i	23	.	-9
COc1cc(/C=N/n2c(C3CCCCC3)n[nH]c2=S)cc(Br)c1O	i	i	28	83*	-4
CC(=C\c1ccccc1)/C=C1/SC(=S)N(CCC(=O)O)C1=O	i	i	41	24	1
NS(=O)(=O)c1ccc(CCN=Cc2ccccc2O)cc1	i	i	13	-1	-2
O=C(CCC(=O)N1CCOc2ccccc21)N1CCN(c2ccccc2)CC1	i	i	14	98*	-2
O=C(NCC(c1ccco1)N1CCc2ccccc21)c1ccccc1Br (centres undefined)	i	i	6	45	-6
O=S1(=O)c2ccccc2N=NN1Cc1cc(Cl)cc(Cl)c1	i	i	-15	99*	-11
COc1cc(/C=C/C(=O)OCC(=O)NC(=O)NC(C)C)ccc1O	i	i	21	99*	6
CN(C(=S)NC(=O)c1ccc(Cl)cc1)C1CCCCC1	i	i	16	12	6
CCn1cnc2cc(NCc3ccc(OC)cc3)ccc21	i	i	-56	1	14
COc1cccc(N2CCN(C(=O)CCC(=O)N3CCOc4ccc(C)cc43)CC2)c1	i	i	24	89*	17
CC(CCc1ccccc1)NC(=O)CN1CCOc2ccccc21 (centres undefined)	i	i	17	98*	-4
Cc1sc2ncnc(N(C)C3CCCCC3)c2c1C	i	i	34	22	8
COc1ccc(CCNC(=O)c2cc3c(cc2Cl)N2CCCCCC2=NS3(=O)=O)cc1	i	i	21	-2	20
COc1cc(/C=C2\C(=O)NN(c3ccccc3)C2=O)cc([N+](=O)[O-])c1O	i	i	40	98*	17
Brc1ccc(-c2noc(CCc3ccccc3)n2)cc1	i	i	-60	-1	-13
COC(=O)CC1COc2ccccc2N1C(=O)/C=C/c1ccccc1 (centres undefined)	i	i	22	-3	-9
CCN1CCN(C(c2ccc(C(F)(F)F)cc2)c2ccc3cccnc3c2O)CC1 (centres undefined)	i	i	-119*	22	18
O=C(NCC(=O)N1CCN(S(=O)(=O)/C=C/c2ccccc2)CC1)c1ccc(Cl)cc1	i	i	19	-2	-6
CCN(CCNC(=O)c1cccc(N2CCCC2=O)c1)c1ccccc1	i	i	.	98*	6
COc1ccc(Nc2nnc(SCc3cc(=O)n4ccsc4n3)s2)cc1	i	i	24	-37	16
COc1ccc(NC(=O)CSc2c3c(nc4ccccc24)CCC3)c(OC)c1	i	i	50	98*	-3
